Among the data in article PMC3218832 are binding signal values, retold here.

Targets include RELARELA (p65 homodimer) (Homo sapiens, UniProt Q04206 1-307); p50p50 homodimer (Homo sapiens, UniProt P19838 7-356); RELB subunit;p50 subunit (Homo sapiens;Homo sapiens, UniProt Q01201;P19838 120-401;7-356).
What all share (experiment): protein binding microarray; high values mean tight binding
Common to all, as to details: dsDNA, one strand shown

In another assay the target is T1, p52p52 homodimer (Homo sapiens, UniProt Q00653 4-332).
T1 sequence: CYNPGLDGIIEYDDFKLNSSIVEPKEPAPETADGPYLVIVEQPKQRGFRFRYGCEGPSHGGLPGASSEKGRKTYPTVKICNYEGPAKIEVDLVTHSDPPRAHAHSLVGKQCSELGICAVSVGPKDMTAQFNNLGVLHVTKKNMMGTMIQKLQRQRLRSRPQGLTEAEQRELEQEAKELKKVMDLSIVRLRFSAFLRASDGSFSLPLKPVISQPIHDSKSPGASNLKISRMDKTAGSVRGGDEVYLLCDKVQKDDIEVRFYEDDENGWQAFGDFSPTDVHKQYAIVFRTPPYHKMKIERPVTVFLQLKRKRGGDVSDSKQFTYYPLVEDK

In assay [1] the target is RELA (p65) subunit of heterodimer;p50 subunit (Homo sapiens;Homo sapiens, UniProt Q04206;P19838 1-307;7-356).
Assay [2] has as its target RELA (p65) subunit of heterodimer;p52 subunit (Homo sapiens;Homo sapiens, UniProt Q04206;Q00653 1-307;4-332).
In the next assay the target is T2, RELB subunit;p52 subunit (Homo sapiens;Homo sapiens, UniProt Q01201;Q00653 120-401;4-332).
T2 sequence 1: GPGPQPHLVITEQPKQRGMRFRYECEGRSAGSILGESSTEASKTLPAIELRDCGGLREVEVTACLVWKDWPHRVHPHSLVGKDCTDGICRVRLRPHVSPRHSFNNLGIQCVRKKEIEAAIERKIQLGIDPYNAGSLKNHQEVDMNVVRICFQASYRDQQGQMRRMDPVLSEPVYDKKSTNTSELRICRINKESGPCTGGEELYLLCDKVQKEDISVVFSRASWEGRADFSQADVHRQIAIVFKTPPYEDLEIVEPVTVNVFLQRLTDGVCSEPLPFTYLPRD
T2 sequence 2: T1 sequence

For assay [3], the target named is C-Rel subunit;p50 subunit (Homo sapiens;Homo sapiens, UniProt Q04864;P19838 1-285;7-356).
Assay [4] concerns the target T3, C-Rel subunit;p52 subunit (Homo sapiens;Homo sapiens, UniProt Q04864;Q00653 1-285;4-332).
T3 sequence 1: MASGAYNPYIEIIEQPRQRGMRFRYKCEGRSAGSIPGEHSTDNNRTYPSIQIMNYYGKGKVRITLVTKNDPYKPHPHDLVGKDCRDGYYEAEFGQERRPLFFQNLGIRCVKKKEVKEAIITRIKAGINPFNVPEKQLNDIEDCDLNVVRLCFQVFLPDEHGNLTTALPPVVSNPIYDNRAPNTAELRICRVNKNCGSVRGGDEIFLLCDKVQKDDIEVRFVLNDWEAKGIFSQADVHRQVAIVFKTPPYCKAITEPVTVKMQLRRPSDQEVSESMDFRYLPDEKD
T3 sequence 2: T1 sequence

RELARELA (p65 homodimer), sequence (Q04206 1-307): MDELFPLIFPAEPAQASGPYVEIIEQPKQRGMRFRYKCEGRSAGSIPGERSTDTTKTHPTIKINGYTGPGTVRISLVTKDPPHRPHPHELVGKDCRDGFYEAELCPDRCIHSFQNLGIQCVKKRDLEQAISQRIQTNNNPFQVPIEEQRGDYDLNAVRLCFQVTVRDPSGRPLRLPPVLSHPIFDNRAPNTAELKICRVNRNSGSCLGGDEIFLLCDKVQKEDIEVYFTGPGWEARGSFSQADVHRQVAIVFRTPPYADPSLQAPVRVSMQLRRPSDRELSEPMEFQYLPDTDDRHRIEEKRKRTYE
RELA (p65) subunit of heterodimer;p50 subunit, sequence (Q04206 1-307, chain 1 of 2): as the sequence (Q04206 1-307) above
RELA (p65) subunit of heterodimer;p50 subunit, sequence (P19838 7-356, chain 2 of 2): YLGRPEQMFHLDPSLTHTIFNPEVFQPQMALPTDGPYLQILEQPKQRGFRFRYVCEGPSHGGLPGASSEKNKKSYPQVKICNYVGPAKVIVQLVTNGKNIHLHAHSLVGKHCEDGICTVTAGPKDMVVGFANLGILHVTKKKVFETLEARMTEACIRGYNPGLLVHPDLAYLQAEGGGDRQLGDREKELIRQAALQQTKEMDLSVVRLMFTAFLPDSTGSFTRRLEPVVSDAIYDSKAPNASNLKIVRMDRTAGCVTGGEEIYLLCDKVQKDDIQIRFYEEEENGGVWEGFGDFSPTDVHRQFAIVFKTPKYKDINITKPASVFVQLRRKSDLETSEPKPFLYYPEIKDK
p50p50 homodimer, sequence (P19838 7-356): as the sequence (P19838 7-356, chain 2 of 2) above

As for GAGAAGATCCC, the binding signal in the assay with RELARELA (p65 homodimer) was -0.164 z-score; with p50p50 homodimer, -0.0695 z-score; in the assay with p52p52 homodimer, -0.271 z-score; in assay [1], -0.131 z-score; in assay [2] it was -0.161 z-score; with RELB subunit;p50 subunit it was -0.259 z-score. The binding signal in the assay with RELB subunit;p52 subunit is -0.387 z-score; in assay [3], -0.311 z-score; in assay [4], -0.307 z-score.

Turning to GGGTAACCCCT, the binding signal in the assay with RELARELA (p65 homodimer) worked out at 1.23 z-score; in the assay with p50p50 homodimer it was 0.71 z-score; in the assay with p52p52 homodimer, 1.97 z-score; in [1] it was 1.42 z-score; in assay [2] it was 1.8 z-score; with RELB subunit;p50 subunit, 0.672 z-score. The binding signal with RELB subunit;p52 subunit stood at 1.45 z-score; in assay [3], 0.858 z-score; in assay [4], 1.95 z-score.

Regarding GGAAGCTTCCT, the binding signal is 0.818 z-score with RELARELA (p65 homodimer); -1.04 z-score with p50p50 homodimer; -0.619 z-score in the assay with p52p52 homodimer; -0.33 z-score in assay [1]; -0.759 z-score in assay [2]; -1.01 z-score with RELB subunit;p50 subunit. Moreover, the binding signal in the assay with RELB subunit;p52 subunit was -0.836 z-score; in assay [3], -0.977 z-score; in [4], -0.614 z-score.

Consider GAGGTTATCCT, for which the binding signal is -0.457 z-score with RELARELA (p65 homodimer); -0.539 z-score with p50p50 homodimer; -0.329 z-score with p52p52 homodimer; -0.899 z-score in [1]; -0.657 z-score in [2]; -0.734 z-score with RELB subunit;p50 subunit. Further, the values for the binding signal (in the assay with RELB subunit;p52 subunit; in assay [3]; in assay [4]) were -0.759 z-score, -1.3 z-score and -0.681 z-score, respectively.

CAGAGACCCCC: the binding signal with RELARELA (p65 homodimer) is -1.05 z-score; with p50p50 homodimer it was 0.706 z-score; with p52p52 homodimer, 0.0929 z-score; in [1], 0.407 z-score; in assay [2] it was 0.302 z-score; in the assay with RELB subunit;p50 subunit it was 0.373 z-score. Further, the binding signal in the assay with RELB subunit;p52 subunit came out at 0.502 z-score; in assay [3], 0.323 z-score; in [4], 0.174 z-score.

For CGAATCATCCC, the binding signal with RELARELA (p65 homodimer) was -0.386 z-score; with p50p50 homodimer it was -0.966 z-score; with p52p52 homodimer, -0.352 z-score; in assay [1] it was -0.734 z-score; in assay [2] it was -0.619 z-score; in the assay with RELB subunit;p50 subunit, -0.644 z-score. Besides, the results for the binding signal (with RELB subunit;p52 subunit; in assay [3]; in [4]) were -0.752 z-score, -0.745 z-score and -0.523 z-score, respectively.

For the sequence GAAAGGTTCCC, the binding signal was 0.328 z-score in the assay with RELARELA (p65 homodimer); -0.486 z-score with p50p50 homodimer; -0.241 z-score with p52p52 homodimer; -0.184 z-score in assay [1]; -0.334 z-score in [2]; -0.203 z-score in the assay with RELB subunit;p50 subunit. Also, the values for the binding signal (with RELB subunit;p52 subunit; in assay [3]; in assay [4]) were -0.316 z-score, -0.141 z-score and -0.167 z-score, respectively.

As for CAGAGTGCCCT, the binding signal in the assay with RELARELA (p65 homodimer) is -0.65 z-score; with p50p50 homodimer it was -1.13 z-score; with p52p52 homodimer, -0.629 z-score; in [1], -0.784 z-score; in assay [2], -0.964 z-score; in the assay with RELB subunit;p50 subunit, -0.897 z-score. Besides, the binding signal with RELB subunit;p52 subunit is -0.973 z-score; in assay [3], -0.975 z-score; in assay [4] it was -0.713 z-score.

With AGGAGCCTCCC, the binding signal with RELARELA (p65 homodimer) was -0.27 z-score; with p50p50 homodimer it was -0.831 z-score; in the assay with p52p52 homodimer, -0.599 z-score; in [1] it was -0.748 z-score; in [2] it was -0.852 z-score; with RELB subunit;p50 subunit, -0.76 z-score. Further, the binding signal with RELB subunit;p52 subunit was -0.789 z-score; in assay [3], -0.995 z-score; in [4] it was -0.719 z-score.

Consider GGAGAAACCCT, for which the binding signal with RELARELA (p65 homodimer) is 0.379 z-score; in the assay with p50p50 homodimer, -0.144 z-score; in the assay with p52p52 homodimer it was 0.127 z-score; in assay [1], 0.478 z-score; in [2], 0.623 z-score; in the assay with RELB subunit;p50 subunit it was -0.35 z-score. Besides, the binding signal turned out to be 0.176 z-score with RELB subunit;p52 subunit, 0.255 z-score in assay [3] and 0.637 z-score in assay [4].

As for AGATGCGCCCT, the binding signal with RELARELA (p65 homodimer) is -0.621 z-score; with p50p50 homodimer it was -1.13 z-score; in the assay with p52p52 homodimer it was -0.603 z-score; in assay [1] it was -0.768 z-score; in [2], -0.721 z-score; with RELB subunit;p50 subunit, -1.01 z-score. For the same sequence, the binding signal in the assay with RELB subunit;p52 subunit is -0.804 z-score; in assay [3] it was -1.47 z-score; in [4], -0.758 z-score.

With CAAGAGGTCCC, the binding signal with RELARELA (p65 homodimer) was 1.23 z-score; with p50p50 homodimer, -0.219 z-score; with p52p52 homodimer it was 0.0202 z-score; in [1], -0.152 z-score; in assay [2] it was -0.417 z-score; in the assay with RELB subunit;p50 subunit, 0.271 z-score. In addition, the binding signal in the assay with RELB subunit;p52 subunit is 0.113 z-score; in [3] it was -0.21 z-score; in [4], -0.201 z-score.

As for CGAGTGCTCCT, the binding signal is -0.962 z-score with RELARELA (p65 homodimer); -2.12 z-score in the assay with p50p50 homodimer; -0.788 z-score with p52p52 homodimer; -1.11 z-score in assay [1]; -1.03 z-score in assay [2]; -1.37 z-score in the assay with RELB subunit;p50 subunit. Moreover, the binding signal is -0.983 z-score with RELB subunit;p52 subunit, -1.63 z-score in assay [3] and -0.978 z-score in [4].

With GAAAACGTCCT, the binding signal with RELARELA (p65 homodimer) is -0.176 z-score; with p50p50 homodimer, -1.26 z-score; with p52p52 homodimer, -0.536 z-score; in assay [1] it was -0.838 z-score; in assay [2], -0.654 z-score; with RELB subunit;p50 subunit it was -0.872 z-score. The binding signal is -0.687 z-score with RELB subunit;p52 subunit, -0.823 z-score in [3] and -0.648 z-score in assay [4].

GAGTGGATCCT: the binding signal in the assay with RELARELA (p65 homodimer) was -0.466 z-score; with p50p50 homodimer it was -1.11 z-score; in the assay with p52p52 homodimer, -0.663 z-score; in [1], -0.846 z-score; in assay [2], -1 z-score; with RELB subunit;p50 subunit it was -1.04 z-score. The binding signal in the assay with RELB subunit;p52 subunit is -0.919 z-score; in [3], -1.49 z-score; in assay [4], -0.92 z-score.
